The values below come from PMC7862700, “An all-to-all approach to the identification of sequence-specific readers for epigenetic DNA modifications on cytosine”.

Holding throughout (assay): DAPPL (digital affinity profiling via proximity ligation, sequencing); 10 mM Tris-HCl pH 7.5, 50 mM NaCl, 1 mM DTT, 4% glycerol, room temperature, 30 min; GST-TFs on glutathione beads, 16-mer random dsDNA library, 0.1% formaldehyde crosslink after washing; high values mean tight binding
What all share (conditions): protein: recombinant; tags: N-terminal GST; dsDNA, one strand shown

One assay has as its target T1, FLI1 (Homo sapiens, UniProt Q01543 1-452).
T1 sequence: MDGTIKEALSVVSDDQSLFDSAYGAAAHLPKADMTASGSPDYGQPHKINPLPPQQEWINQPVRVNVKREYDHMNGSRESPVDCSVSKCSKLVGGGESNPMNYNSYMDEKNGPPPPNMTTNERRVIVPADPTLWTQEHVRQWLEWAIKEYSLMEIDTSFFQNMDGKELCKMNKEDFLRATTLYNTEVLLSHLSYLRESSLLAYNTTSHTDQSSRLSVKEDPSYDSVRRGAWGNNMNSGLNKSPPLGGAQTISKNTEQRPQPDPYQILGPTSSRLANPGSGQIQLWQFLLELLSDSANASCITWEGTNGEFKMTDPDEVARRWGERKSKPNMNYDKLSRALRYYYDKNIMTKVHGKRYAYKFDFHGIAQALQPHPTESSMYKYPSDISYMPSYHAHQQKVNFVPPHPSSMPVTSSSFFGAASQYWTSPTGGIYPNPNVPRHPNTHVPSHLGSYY
The gist of the method:
(§1)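 Beads coated with glutathione captured GST-fused human transcription factors that had been expressed in yeast, and the factors were then given DNA barcodes and pooled with a tag-only sample. The pools were incubated with 200 nmole of a random double-stranded 16-mer DNA library in Tris/NaCl/DTT/glycerol buffer for 30 min at room temperature, washed, crosslinked with 0.1% formaldehyde and proximity-ligated with BsaI/T4 ligase at 37 °C for 1 h. PCR amplification and Illumina NextSeq500 sequencing came last. Binding signal is each hexamer's read frequency for a factor divided by its frequency for the tag-only sample.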

For another assay, the target named is T2, GABPA (Homo sapiens, UniProt Q06546 1-454).
T2 sequence: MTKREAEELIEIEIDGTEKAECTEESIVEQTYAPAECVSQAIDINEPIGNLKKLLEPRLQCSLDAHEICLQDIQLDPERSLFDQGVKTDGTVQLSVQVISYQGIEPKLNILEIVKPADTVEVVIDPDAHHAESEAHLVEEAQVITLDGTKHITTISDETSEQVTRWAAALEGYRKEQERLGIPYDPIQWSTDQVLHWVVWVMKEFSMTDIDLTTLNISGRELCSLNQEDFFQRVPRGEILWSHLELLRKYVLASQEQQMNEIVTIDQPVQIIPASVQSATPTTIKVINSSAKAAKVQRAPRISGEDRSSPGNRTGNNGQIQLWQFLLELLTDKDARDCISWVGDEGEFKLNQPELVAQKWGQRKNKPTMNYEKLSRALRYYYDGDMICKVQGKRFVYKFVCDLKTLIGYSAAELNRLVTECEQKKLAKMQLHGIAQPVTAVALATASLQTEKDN
The gist of the method: as §1

A further assay addresses T3, ERG (Homo sapiens, UniProt P11308 1-479).
T3 sequence: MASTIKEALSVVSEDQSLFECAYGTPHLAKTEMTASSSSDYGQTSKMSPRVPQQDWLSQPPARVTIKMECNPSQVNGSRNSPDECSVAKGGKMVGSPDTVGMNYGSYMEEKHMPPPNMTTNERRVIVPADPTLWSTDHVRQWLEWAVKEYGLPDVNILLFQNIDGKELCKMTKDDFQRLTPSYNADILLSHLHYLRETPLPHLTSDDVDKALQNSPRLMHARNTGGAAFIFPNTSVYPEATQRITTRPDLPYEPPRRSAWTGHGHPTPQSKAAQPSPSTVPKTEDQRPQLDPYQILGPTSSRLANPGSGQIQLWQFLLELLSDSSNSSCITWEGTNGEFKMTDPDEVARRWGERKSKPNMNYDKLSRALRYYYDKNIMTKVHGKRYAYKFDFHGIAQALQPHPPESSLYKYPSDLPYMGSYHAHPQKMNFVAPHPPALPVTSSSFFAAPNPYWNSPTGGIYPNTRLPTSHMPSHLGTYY
In a few lines: as §1

In a further assay the target is ELF1 (Homo sapiens, UniProt P32519 1-619). The gist of the method:
as §1

The next assay concerns the target T4, EHF (Homo sapiens, UniProt Q9NZC4 1-300).
T4 sequence: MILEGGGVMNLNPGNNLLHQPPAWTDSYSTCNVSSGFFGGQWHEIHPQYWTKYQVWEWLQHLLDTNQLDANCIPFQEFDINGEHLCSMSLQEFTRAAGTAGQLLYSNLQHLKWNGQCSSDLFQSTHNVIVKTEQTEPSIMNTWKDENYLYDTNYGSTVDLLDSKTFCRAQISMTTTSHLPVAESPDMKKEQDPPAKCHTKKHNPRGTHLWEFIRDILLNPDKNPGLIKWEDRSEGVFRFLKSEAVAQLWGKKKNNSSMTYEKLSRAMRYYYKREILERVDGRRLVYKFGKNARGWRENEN
In a few lines:
as §1

The target in another assay is SPI1 (Homo sapiens, UniProt P17947 1-270). In a few lines:
as §1

In the next assay the target is SPIB (Homo sapiens, UniProt Q01892 1-262). The gist of the method: as §1
Sequence of SPIB (Q01892 whole entry): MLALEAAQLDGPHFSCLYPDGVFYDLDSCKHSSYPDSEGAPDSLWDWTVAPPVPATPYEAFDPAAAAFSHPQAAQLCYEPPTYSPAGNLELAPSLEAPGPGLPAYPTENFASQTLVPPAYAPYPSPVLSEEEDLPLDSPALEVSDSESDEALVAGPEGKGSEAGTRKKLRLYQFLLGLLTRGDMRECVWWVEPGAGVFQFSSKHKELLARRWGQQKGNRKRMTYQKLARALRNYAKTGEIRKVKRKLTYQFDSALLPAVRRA
A further assay concerns the target T5, ELK3 (Homo sapiens, UniProt P41970 1-407).
T5 sequence: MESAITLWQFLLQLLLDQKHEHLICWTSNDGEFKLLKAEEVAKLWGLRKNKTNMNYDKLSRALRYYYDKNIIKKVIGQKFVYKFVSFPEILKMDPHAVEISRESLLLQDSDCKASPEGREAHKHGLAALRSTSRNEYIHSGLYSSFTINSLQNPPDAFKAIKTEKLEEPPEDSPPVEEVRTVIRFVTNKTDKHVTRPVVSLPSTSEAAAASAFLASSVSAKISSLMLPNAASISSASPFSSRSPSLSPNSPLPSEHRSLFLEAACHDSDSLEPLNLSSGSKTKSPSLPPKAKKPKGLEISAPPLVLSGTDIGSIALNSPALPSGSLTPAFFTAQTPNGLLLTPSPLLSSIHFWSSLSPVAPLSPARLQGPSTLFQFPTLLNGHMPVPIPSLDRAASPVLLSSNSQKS
In a few lines:
as §1

The target of the next assay is T6, FEV (Homo sapiens, UniProt Q99581 1-238).
T6 sequence: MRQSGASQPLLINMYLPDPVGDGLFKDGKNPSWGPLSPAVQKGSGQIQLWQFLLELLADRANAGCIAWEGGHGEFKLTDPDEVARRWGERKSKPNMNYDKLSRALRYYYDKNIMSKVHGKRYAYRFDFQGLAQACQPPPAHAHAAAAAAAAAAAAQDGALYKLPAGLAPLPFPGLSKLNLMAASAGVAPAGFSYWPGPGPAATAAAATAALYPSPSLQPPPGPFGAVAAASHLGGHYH
The gist of the method: as §1

A further assay addresses ETV5 (Homo sapiens, UniProt P41161 1-510). In a few lines:
as §1

The next assay deals with T7, SPIC (Homo sapiens, UniProt Q8N5J4 1-248).
T7 sequence: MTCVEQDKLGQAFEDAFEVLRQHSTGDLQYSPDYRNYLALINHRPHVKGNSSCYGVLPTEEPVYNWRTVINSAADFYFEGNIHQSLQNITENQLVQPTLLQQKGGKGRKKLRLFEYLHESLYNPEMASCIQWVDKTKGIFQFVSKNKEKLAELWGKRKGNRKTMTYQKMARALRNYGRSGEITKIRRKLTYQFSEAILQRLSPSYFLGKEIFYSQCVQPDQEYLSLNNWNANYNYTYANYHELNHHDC
The gist of the method: as §1

The next assay has as its target ELF4 (Homo sapiens, UniProt Q99607 1-663). The gist of the method: as §1
Another assay addresses T8, ERF (Homo sapiens, UniProt P50548 1-548).
T8 sequence: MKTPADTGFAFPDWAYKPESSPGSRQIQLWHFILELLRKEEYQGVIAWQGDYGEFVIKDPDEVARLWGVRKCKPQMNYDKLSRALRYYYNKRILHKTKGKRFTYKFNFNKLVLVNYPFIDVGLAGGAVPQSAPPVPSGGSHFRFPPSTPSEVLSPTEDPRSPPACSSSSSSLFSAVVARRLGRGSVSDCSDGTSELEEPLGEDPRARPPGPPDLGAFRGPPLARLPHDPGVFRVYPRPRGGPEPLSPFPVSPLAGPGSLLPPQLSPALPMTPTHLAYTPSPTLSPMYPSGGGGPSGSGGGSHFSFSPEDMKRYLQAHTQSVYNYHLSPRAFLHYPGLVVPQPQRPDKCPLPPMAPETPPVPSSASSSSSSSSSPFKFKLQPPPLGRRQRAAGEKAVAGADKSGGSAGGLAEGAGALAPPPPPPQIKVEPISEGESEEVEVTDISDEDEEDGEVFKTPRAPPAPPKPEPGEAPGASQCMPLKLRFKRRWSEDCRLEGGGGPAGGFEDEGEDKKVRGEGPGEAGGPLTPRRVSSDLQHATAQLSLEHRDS
In a few lines: as §1

The next assay has as its target T9, ETV3L (Homo sapiens, UniProt Q6ZN32 1-361).
T9 sequence: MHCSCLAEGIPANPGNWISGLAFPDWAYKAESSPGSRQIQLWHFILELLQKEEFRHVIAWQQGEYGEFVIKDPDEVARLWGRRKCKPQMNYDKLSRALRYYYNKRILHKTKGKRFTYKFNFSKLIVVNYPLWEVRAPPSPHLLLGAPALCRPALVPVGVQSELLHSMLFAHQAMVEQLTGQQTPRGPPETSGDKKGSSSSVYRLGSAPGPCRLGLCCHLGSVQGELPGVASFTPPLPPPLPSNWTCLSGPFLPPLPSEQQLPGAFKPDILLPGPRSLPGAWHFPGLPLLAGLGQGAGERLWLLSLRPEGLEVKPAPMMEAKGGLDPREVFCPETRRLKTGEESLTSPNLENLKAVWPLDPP
In a few lines:
as §1

The next assay concerns the target T10, ETS2 (Homo sapiens, UniProt P15036 1-469).
T10 sequence: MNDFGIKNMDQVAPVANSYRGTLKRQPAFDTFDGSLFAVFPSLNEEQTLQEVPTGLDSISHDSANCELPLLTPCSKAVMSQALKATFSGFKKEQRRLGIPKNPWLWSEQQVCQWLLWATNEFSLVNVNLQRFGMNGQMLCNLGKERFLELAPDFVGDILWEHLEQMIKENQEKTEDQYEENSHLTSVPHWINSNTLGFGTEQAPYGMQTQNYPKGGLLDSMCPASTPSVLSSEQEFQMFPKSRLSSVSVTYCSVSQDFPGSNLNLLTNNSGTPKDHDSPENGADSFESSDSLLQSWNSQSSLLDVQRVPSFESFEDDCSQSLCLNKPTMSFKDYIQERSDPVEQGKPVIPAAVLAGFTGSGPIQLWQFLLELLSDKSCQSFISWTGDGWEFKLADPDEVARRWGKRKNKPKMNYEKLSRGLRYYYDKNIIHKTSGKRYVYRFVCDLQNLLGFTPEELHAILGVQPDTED
The gist of the method: as §1

For the next assay, the target named is ETV6 (Homo sapiens, UniProt P41212 1-452). In a few lines:
as §1

Sequence of ETV5 (P41161 whole entry): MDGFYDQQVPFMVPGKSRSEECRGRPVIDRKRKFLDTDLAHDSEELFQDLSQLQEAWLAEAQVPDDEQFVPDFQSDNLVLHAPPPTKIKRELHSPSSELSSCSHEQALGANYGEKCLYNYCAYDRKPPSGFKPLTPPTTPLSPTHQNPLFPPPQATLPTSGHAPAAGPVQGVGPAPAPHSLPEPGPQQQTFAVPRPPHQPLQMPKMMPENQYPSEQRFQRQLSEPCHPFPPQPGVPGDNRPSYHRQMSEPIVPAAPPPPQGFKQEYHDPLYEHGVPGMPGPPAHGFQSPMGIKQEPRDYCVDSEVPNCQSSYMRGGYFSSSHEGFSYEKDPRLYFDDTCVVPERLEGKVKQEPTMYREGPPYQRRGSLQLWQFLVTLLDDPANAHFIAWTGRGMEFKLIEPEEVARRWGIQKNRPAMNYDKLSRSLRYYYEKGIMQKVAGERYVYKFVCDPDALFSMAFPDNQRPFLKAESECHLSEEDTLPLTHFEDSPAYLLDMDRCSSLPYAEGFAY
Sequence of ETV6 (P41212 whole entry): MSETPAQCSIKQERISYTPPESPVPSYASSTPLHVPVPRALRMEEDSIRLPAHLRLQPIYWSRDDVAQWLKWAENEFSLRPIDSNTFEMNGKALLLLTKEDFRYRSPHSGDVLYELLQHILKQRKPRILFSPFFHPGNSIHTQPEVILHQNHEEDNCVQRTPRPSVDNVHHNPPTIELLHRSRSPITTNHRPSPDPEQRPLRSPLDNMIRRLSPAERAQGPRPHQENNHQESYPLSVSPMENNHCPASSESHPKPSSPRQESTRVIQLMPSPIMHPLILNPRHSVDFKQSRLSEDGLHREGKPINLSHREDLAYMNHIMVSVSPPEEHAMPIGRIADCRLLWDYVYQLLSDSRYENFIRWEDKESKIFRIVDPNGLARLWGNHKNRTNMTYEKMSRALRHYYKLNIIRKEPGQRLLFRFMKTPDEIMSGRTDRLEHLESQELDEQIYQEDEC
Sequence of ELF4 (Q99607 whole entry): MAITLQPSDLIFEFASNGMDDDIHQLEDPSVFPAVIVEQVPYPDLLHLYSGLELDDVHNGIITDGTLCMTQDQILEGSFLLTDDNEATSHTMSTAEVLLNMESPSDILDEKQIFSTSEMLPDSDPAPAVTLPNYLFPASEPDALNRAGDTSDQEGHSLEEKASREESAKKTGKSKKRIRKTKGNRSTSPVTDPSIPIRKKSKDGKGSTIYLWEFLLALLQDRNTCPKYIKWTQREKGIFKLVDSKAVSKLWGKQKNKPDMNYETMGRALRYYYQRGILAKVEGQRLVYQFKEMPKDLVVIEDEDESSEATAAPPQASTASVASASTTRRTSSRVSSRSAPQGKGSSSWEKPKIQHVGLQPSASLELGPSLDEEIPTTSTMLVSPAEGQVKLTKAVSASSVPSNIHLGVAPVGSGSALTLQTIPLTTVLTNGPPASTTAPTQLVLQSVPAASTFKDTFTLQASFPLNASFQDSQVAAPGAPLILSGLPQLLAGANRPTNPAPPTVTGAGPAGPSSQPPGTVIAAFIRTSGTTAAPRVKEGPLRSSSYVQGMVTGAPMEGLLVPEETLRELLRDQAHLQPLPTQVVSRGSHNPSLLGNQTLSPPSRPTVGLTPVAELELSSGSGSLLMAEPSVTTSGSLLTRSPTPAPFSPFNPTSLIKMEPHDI
Sequence of ELF1 (P32519 whole entry): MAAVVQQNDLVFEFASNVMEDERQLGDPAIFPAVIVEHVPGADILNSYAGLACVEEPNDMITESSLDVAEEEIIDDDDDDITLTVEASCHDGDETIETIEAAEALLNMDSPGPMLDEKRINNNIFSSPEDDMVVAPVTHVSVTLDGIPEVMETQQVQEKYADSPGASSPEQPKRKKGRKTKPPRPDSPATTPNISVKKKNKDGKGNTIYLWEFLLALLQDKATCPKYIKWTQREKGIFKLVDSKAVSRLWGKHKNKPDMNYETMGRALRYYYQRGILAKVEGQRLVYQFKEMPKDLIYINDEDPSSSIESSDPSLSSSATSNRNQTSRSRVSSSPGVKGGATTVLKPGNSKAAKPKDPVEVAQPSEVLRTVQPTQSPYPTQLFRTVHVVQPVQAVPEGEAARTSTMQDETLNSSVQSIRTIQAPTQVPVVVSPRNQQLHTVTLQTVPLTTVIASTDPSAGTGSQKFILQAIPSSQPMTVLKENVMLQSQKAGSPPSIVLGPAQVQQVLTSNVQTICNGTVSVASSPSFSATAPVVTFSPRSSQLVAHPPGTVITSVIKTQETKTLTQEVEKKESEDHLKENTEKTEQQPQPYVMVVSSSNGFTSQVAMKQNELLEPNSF

Consider CAGCTA, for which the binding signal with FLI1 was 1.1 fold enrichment (6-mer frequency, TF over GST control); in the assay with GABPA, 1.06 fold enrichment (6-mer frequency, TF over GST control); with ERG, 1.03 fold enrichment (6-mer frequency, TF over GST control); in the assay with ELF1, 1.07 fold enrichment (6-mer frequency, TF over GST control); with EHF it was 1.05 fold enrichment (6-mer frequency, TF over GST control); with SPI1 it was 1.03 fold enrichment (6-mer frequency, TF over GST control). Besides, the binding signal was 1.04 fold enrichment (6-mer frequency, TF over GST control) with SPIB; 1.02 fold enrichment (6-mer frequency, TF over GST control) in the assay with ELK3; 1.02 fold enrichment (6-mer frequency, TF over GST control) with FEV; 1.01 fold enrichment (6-mer frequency, TF over GST control) in the assay with ETV5; 1.07 fold enrichment (6-mer frequency, TF over GST control) with SPIC; 1.03 fold enrichment (6-mer frequency, TF over GST control) with ELF4. The binding signal with ERF was 1.08 fold enrichment (6-mer frequency, TF over GST control); with ETV3L it was 1.05 fold enrichment (6-mer frequency, TF over GST control); with ETS2 it was 1.06 fold enrichment (6-mer frequency, TF over GST control); in the assay with ETV6, 1.01 fold enrichment (6-mer frequency, TF over GST control).
